Our source for the binding signal values is publication PMC9911399, “Two distinct binding modes provide the RNA-binding protein RbFox with extraordinary sequence specificity”.

Substitutions are numbered along the chain they refer to; changes in the protein carry UniProt numbers. In all, about 16,000 sequences were measured (“ka relative to ugcaugu”: median about 0.096, highest 2% from about 0.35 on). The sample as a whole holds a higher share of the highest values than the screen did.

To fix the notation:
B1: AGACUAU (DNA:RNA)
RNA: GGGAGACCGGAAUUCAGAUUGUCCAGACUAUUUAAAUCCCGUCGUAGCCACCA
DNA 1: CAATCTGAATTCCGGTCTCCC
DNA 2: TGGTGGCTACGACGGGATT
B2: CGUCGCC (DNA:RNA)
RNA: B1 RNA with A25C, A27U, U29G, A30C, U31C
DNA 1: CAATCTGAATTCCGGTCTCCC
DNA 2: TGGTGGCTACGACGGGATT
B3: UCACCUC (DNA:RNA)
RNA: B1 RNA with A25U, G26C, U29C, A30U, U31C
DNA 1: CAATCTGAATTCCGGTCTCCC
DNA 2: TGGTGGCTACGACGGGATT
B4: AAAAUUC (DNA:RNA)
RNA: B1 RNA with G26A, C28A, A30U, U31C
DNA 1: CAATCTGAATTCCGGTCTCCC
DNA 2: TGGTGGCTACGACGGGATT
B5: GGAAUGG (DNA:RNA)
RNA: B1 RNA with A25G, C28A, A30G, U31G
DNA 1: CAATCTGAATTCCGGTCTCCC
DNA 2: TGGTGGCTACGACGGGATT
B6: AGAUUGG (DNA:RNA)
RNA: B1 RNA with C28U, A30G, U31G
DNA 1: CAATCTGAATTCCGGTCTCCC
DNA 2: TGGTGGCTACGACGGGATT
B7: CGAAUGG (DNA:RNA)
RNA: B1 RNA with A25C, C28A, A30G, U31G
DNA 1: CAATCTGAATTCCGGTCTCCC
DNA 2: TGGTGGCTACGACGGGATT
B8: GUAAUGG (DNA:RNA)
RNA: B1 RNA with A25G, G26U, C28A, A30G, U31G
DNA 1: CAATCTGAATTCCGGTCTCCC
DNA 2: TGGTGGCTACGACGGGATT
B9: AGAAUGG (DNA:RNA)
RNA: B1 RNA with C28A, A30G, U31G
DNA 1: CAATCTGAATTCCGGTCTCCC
DNA 2: TGGTGGCTACGACGGGATT
B10: GGUAUGG (DNA:RNA)
RNA: B1 RNA with A25G, A27U, C28A, A30G, U31G
DNA 1: CAATCTGAATTCCGGTCTCCC
DNA 2: TGGTGGCTACGACGGGATT
B11: CGUAUGG (DNA:RNA)
RNA: B1 RNA with A25C, A27U, C28A, A30G, U31G
DNA 1: CAATCTGAATTCCGGTCTCCC
DNA 2: TGGTGGCTACGACGGGATT
B12: GUUAUGG (DNA:RNA)
RNA: B1 RNA with A25G, G26U, A27U, C28A, A30G, U31G
DNA 1: CAATCTGAATTCCGGTCTCCC
DNA 2: TGGTGGCTACGACGGGATT
B13: GAAAUGG (DNA:RNA)
RNA: B1 RNA with A25G, G26A, C28A, A30G, U31G
DNA 1: CAATCTGAATTCCGGTCTCCC
DNA 2: TGGTGGCTACGACGGGATT
B14: GAAUGGG (DNA:RNA)
RNA: B1 RNA with A25G, G26A, C28U, U29G, A30G, U31G
DNA 1: CAATCTGAATTCCGGTCTCCC
DNA 2: TGGTGGCTACGACGGGATT
B15: AGAAUUG (DNA:RNA)
RNA: B1 RNA with C28A, A30U, U31G
DNA 1: CAATCTGAATTCCGGTCTCCC
DNA 2: TGGTGGCTACGACGGGATT
B16: GUAUGGU (DNA:RNA)
RNA: B1 RNA with A25G, G26U, C28U, U29G, A30G
DNA 1: CAATCTGAATTCCGGTCTCCC
DNA 2: TGGTGGCTACGACGGGATT
B17: GGGCCAA (DNA:RNA)
RNA: B1 RNA with A25G, A27G, U29C, U31A
DNA 1: CAATCTGAATTCCGGTCTCCC
DNA 2: TGGTGGCTACGACGGGATT
B18: UUCGUCU (DNA:RNA)
RNA: B1 RNA with A25U, G26U, A27C, C28G, A30C
DNA 1: CAATCTGAATTCCGGTCTCCC
DNA 2: TGGTGGCTACGACGGGATT
B19: GGACUAG (DNA:RNA)
RNA: B1 RNA with A25G, U31G
DNA 1: CAATCTGAATTCCGGTCTCCC
DNA 2: TGGTGGCTACGACGGGATT
B20: ACCCGUU (DNA:RNA)
RNA: B1 RNA with G26C, A27C, U29G, A30U
DNA 1: CAATCTGAATTCCGGTCTCCC
DNA 2: TGGTGGCTACGACGGGATT
B21: AUGGCUC (DNA:RNA)
RNA: B1 RNA with G26U, A27G, C28G, U29C, A30U, U31C
DNA 1: CAATCTGAATTCCGGTCTCCC
DNA 2: TGGTGGCTACGACGGGATT
B22: UAUUUAA (DNA:RNA)
RNA: B1 RNA with A25U, G26A, A27U, C28U, U31A
DNA 1: CAATCTGAATTCCGGTCTCCC
DNA 2: TGGTGGCTACGACGGGATT
B23: AGCAGCG (DNA:RNA)
RNA: B1 RNA with A27C, C28A, U29G, A30C, U31G
DNA 1: CAATCTGAATTCCGGTCTCCC
DNA 2: TGGTGGCTACGACGGGATT
B24: GGAUGGU (DNA:RNA)
RNA: B1 RNA with A25G, C28U, U29G, A30G
DNA 1: CAATCTGAATTCCGGTCTCCC
DNA 2: TGGTGGCTACGACGGGATT
B25: GAUUGGC (DNA:RNA)
RNA: GGGAGACCGGAAUUCAGAUUGUCCGAUUGGCUUAAAUCCCGUCGUAGCCACCA
DNA 1: CAATCTGAATTCCGGTCTCCC
DNA 2: TGGTGGCTACGACGGGATT
B26: GAUGGUU (DNA:RNA)
RNA: B25 RNA with U28G, G30U, C31U
DNA 1: CAATCTGAATTCCGGTCTCCC
DNA 2: TGGTGGCTACGACGGGATT
B27: GAAUGGU (DNA:RNA)
RNA: B25 RNA with U27A, C31U
DNA 1: CAATCTGAATTCCGGTCTCCC
DNA 2: TGGTGGCTACGACGGGATT
B28: GAAUGGC (DNA:RNA)
RNA: B25 RNA with U27A
DNA 1: CAATCTGAATTCCGGTCTCCC
DNA 2: TGGTGGCTACGACGGGATT
B29: CGAUGGC (DNA:RNA)
RNA: B25 RNA with G25C, A26G, U27A
DNA 1: CAATCTGAATTCCGGTCTCCC
DNA 2: TGGTGGCTACGACGGGATT
B30: GAGAAAU (DNA:RNA)
RNA: B1 RNA with A25G, G26A, A27G, C28A, U29A
DNA 1: CAATCTGAATTCCGGTCTCCC
DNA 2: TGGTGGCTACGACGGGATT
B31: GAACCCG (DNA:RNA)
RNA: B1 RNA with A25G, G26A, U29C, A30C, U31G
DNA 1: CAATCTGAATTCCGGTCTCCC
DNA 2: TGGTGGCTACGACGGGATT

The target of the experiment is T1, RBFOX1 RRM RbFoxmut (Fox-RRM*) (Homo sapiens, UniProt Q9NWB1 109-208, R118D;E147R;N151S;E152T).
T1 sequence: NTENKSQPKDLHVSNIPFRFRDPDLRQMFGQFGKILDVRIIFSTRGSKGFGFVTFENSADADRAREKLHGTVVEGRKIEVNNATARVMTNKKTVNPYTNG
In words: EMSA; HiTS-Eq, 1 nM pool, 10 min; buffer printed only for the single-RNA assays: 10 mM Tris pH 7.5, 150 mM NaCl, 3.4 mM EDTA, 0.001% NP-40, 30 C. The following applies: tags: His6 N-terminal (pET28a); label: 5' 32P. A digest of the protocol:
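Relative association constants, normalised to the cognate motif, were derived by comparing read counts of each RNA species with those of the control reaction. The RNA sequenced was the free fraction, separated by 8% native PAGE after a 10 min equilibration in 50 µL of 1 nM 5′-radiolabelled RNA (7 randomized nucleotides) with increasing concentrations of purified wild-type or mutant RbFox RRM.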
In general terms: In EMSA bound probe runs differently from free probe, usually more slowly.
B1: the binding signal is 0.0902 KA relative to UGCAUGU.
The figure for B2 is 0.0841 KA relative to UGCAUGU; for B3 it is 0.0699 KA relative to UGCAUGU; for B4 it is 0.0842 KA relative to UGCAUGU.
B5: the binding signal is 0.724 KA relative to UGCAUGU.
As for B6, the figure is 0.125 KA relative to UGCAUGU.
The figure for B7 is 0.72 KA relative to UGCAUGU.
As for B8, the figure is 0.0836 KA relative to UGCAUGU; as for B9, 0.541 KA relative to UGCAUGU; as for B10, 0.419 KA relative to UGCAUGU.
As to B11, the binding signal was 0.261 KA relative to UGCAUGU.
The figure for B12 is 0.123 KA relative to UGCAUGU; for B13 it is 0.0639 KA relative to UGCAUGU; for B14 it is 0.21 KA relative to UGCAUGU.
As for B15, the binding signal is 0.129 KA relative to UGCAUGU.
B16: the binding signal is 0.325 KA relative to UGCAUGU.
The figure for B17 is 0.0698 KA relative to UGCAUGU; for B18 it is 0.0697 KA relative to UGCAUGU; for B19 it is 0.0756 KA relative to UGCAUGU.
The figure for B20 is 0.0752 KA relative to UGCAUGU; for B21 it is 0.111 KA relative to UGCAUGU.
The figure for B22 is 0.0892 KA relative to UGCAUGU; for B23 it is 0.113 KA relative to UGCAUGU.
As to B24, the binding signal is 0.201 KA relative to UGCAUGU.
The figure for B25 is 0.145 KA relative to UGCAUGU; for B26 it is 0.0937 KA relative to UGCAUGU.
The figure for B27 is 0.748 KA relative to UGCAUGU; for B28 it is 0.592 KA relative to UGCAUGU; for B29 it is 0.101 KA relative to UGCAUGU.
The figure for B30 is 0.0893 KA relative to UGCAUGU; for B31 it is 0.0645 KA relative to UGCAUGU.
